PubChem BioAssay (NCATS)
Results filed as inconclusive are left out. Active and inactive are the calls of the source. Calls follow the shape of the dose curve; as a rule, active = well fitted inhibition curve with a large enough effect; inconclusive = small, poorly fitted or top-dose-only effect; inactive = flat fitted curve, though single readings scatter.

target: Dual specificity protein kinase CLK4 (Homo sapiens) (UniProt Q9HAZ1); test: qHTS Assay for Inhibitors of CDC-like Kinase 4 (Kinase-Glo Assay) (AID 1770); details: recombinant Clk4, Kinase-Glo ATP depletion luminescence; series mostly up to 66.7 µM; activity, negative = inhibition: at the top concentration; also: nearly all actives have a fitted effect of over 65% in size
Sequence (Q9HAZ1 whole entry, looked up): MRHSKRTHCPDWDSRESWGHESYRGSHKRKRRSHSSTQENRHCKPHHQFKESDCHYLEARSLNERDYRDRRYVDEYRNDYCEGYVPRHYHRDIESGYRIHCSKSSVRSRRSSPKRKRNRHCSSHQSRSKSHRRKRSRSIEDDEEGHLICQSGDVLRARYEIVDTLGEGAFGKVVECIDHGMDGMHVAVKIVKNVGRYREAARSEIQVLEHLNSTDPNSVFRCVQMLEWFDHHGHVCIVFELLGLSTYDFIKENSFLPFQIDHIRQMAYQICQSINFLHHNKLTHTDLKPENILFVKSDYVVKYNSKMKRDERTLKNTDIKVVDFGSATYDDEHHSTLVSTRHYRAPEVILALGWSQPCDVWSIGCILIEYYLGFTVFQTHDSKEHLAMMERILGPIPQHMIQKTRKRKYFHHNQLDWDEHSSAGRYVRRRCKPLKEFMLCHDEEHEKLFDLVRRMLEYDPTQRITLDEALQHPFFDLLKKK
Summary of the method: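 Clk4 25 nM, RS peptide 100 uM, ATP 1 uM, pH 7.5 Tris, 10 mM MgCl2, 2.5 mM DTT; 4.5 h RT; ATP depletion read by Kinase-Glo luminescence.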
% is scaled to controls: 0 for no effect and ±100 for the full control effect; potency is read from the fitted curve at half-maximal effect.

Row | SMILES | Potency | activity, negative = inhibition
1 | COCCNc1ncnc2ccc(-c3cccc(NS(C)(=O)=O)c3)cc12 | 12.6 µM (active) | –
2 | CC(=O)NCCNc1ncncc1-c1ccc(N(C)C)cc1 | – | -11.8% (inactive)
3 | COc1ccc(Oc2ncc3nc(-c4ccc(OC)cc4)c(=O)n(C)c3n2)cc1 | – | -2.35% (inactive)
4 | CN1CCN(c2ncc3nc(-c4ccc(Cl)cc4)c(=O)n(-c4ccccc4)c3n2)CC1 | – | -12.2% (inactive)
5 | CN1CCN(c2ccnc(-c3ccoc3)n2)CC1 | – | -2.94% (inactive)
6 | Cc1ccccc1-c1nccc(NCc2cccs2)n1 | – | -0.774% (inactive)
7 | Cc1cccc(CNc2cc(-c3c(C)noc3C)ncn2)c1 | 15.8 µM (active) | –
8 | O=c1cnc2cnc(Oc3cccc(Cl)c3)nc2n1C[C@H]1CCCO1 | – | -29.5% (inactive)
9 | CS(=O)(=O)Nc1cccc(-c2ccc3ncnc(NC4CC4)c3c2)c1 | 6.31 µM (active) | –
10 | COc1ccc(-n2c(=O)cnc3cnc(N(C)C)nc32)cc1 | 11.2 µM (active) | –
11 | COc1cccc(Nc2ncc3nc(C)c(=O)n(C4CC4)c3n2)c1 | 12.6 µM (active) | –
12 | COc1ccc2[nH]cc(CCNc3ncnc4ccc(-c5cccnc5)cc34)c2c1 | 2.24 µM (active) | –
13 | CC(=O)NCCNc1ncnc2ccc(-c3ccoc3)cc12 | 0.891 µM (active) | –
14 | CNc1ncnc2ccc(-c3ccccc3CN(C)C)cc12 | 25.1 µM (active) | –
15 | c1csc(CNc2ncnc3ccc(-c4ccoc4)cc23)c1 | 0.251 µM (active) | –
16 | COCCn1c(=O)c(C)nc2cnc(Oc3ccc(OC)cc3)nc21 | – | -2.91% (inactive)
17 | c1cncc(CNc2ncncc2-c2cccnc2)c1 | – | -13.6% (inactive)
18 | CN(C)C(=O)c1ccc(-c2cc(Nc3ccccc3)ncn2)cc1 | 14.1 µM (active) | –
19 | COCCNc1ncnc2ccc(-c3ccoc3)cc12 | 0.891 µM (active) | –
20 | COc1cccc(Cn2c(=O)cnc3cncnc32)c1 | 15.8 µM (active) | –
21 | CCNc1ncc2nc(-c3cn(C)c4ccccc34)c(=O)n(C)c2n1 | – | -15.9% (inactive)
22 | COc1ccc(-c2nc3cnc(Oc4cccc(Cl)c4)nc3n(C3CC3)c2=O)cc1 | – | 2.09% (inactive)

target: Dual specificity protein kinase CLK4 (Homo sapiens) (UniProt Q9HAZ1); test: qHTS Assay for Inhibitors of CDC-like Kinase 4 (ADP-Glo Assay) (AID 1771); details: recombinant CLK4, ADP-Glo luminescence; series mostly up to 80 µM; activity change, negative = inhibition: at the top concentration; also: nearly all actives have a fitted effect of over 70% in size
Summary of the method: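 25 nM Clk4, 100 uM RS peptide, 1 uM ATP (final); 2 mM MgCl2, 0.5 mM EGTA, 2.5 mM DTT, 0.01% Triton X-100; 1 hr RT. ADP-Glo readout: ATP depletion 45 min, conversion/luciferase 30 min, luminescence.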

Row | SMILES | activity change, negative = inhibition | Potency
23 | Cc1ccccc1-c1cncnc1NCc1ccccc1 | -5.32% (inactive) | –
24 | CN(C)C(=O)c1ccc(-c2cc(NCc3cccnc3)ncn2)cc1 | – | 14.1 µM (active)
25 | Cc1noc(C)c1-c1cc(NCc2cccnc2)ncn1 | – | 22.4 µM (active)
26 | CN(C)c1ncc2nc(-c3cc(F)cc(F)c3)c(=O)n(CCC#N)c2n1 | 12.1% (inactive) | –
27 | c1nc(NC2CCNCC2)c2cc(-c3ccoc3)ccc2n1 | – | 1 µM (active)
28 | Fc1ccc(Nc2ncncc2-c2ccccc2C(F)(F)F)cc1 | -24.6% (inactive) | –
29 | COc1ccc(-c2nc3cnc(Oc4ccccc4)nc3n(CCC#N)c2=O)cc1 | 1.52% (inactive) | –
30 | COc1ccc(-c2nc3cnc(N4CCN(C)CC4)nc3n(Cc3cccs3)c2=O)cc1 | 1.59% (inactive) | –
31 | COc1ccc(-n2c(=O)c(-c3ccc(F)cc3)nc3cnc(N4CCOCC4)nc32)cc1 | -3.48% (inactive) | –
32 | Cc1noc(C)c1-c1nccc(N2CCOCC2)n1 | – | 14.1 µM (active)
33 | COc1ccccc1CCn1c(=O)c(-c2cccc(F)c2)nc2cncnc21 | -4.32% (inactive) | –
34 | COCCn1c(=O)cnc2cnc(Oc3ccc(OC)cc3)nc21 | -8.2% (inactive) | –
35 | O=c1c(-c2ccc(F)cc2)nc2cnc(Oc3ccccc3)nc2n1C1CC1 | 5.28% (inactive) | –
36 | COc1ccc(Oc2ncc3nc(C)c(=O)n(C[C@H]4CCCO4)c3n2)cc1 | -2.77% (inactive) | –
37 | CCNc1ncc2nc(-c3cccs3)c(=O)n(C)c2n1 | -24.2% (inactive) | –
38 | COCCNc1nc(-c2ccccc2Cl)nc2ccccc12 | – | 8.91 µM (active)
39 | CN(C)c1ccc(-c2ccc3ncnc(N(C)C)c3c2)cc1 | – | 8.91 µM (active)
40 | COCCn1c(=O)c(C)nc2cnc(N(C)C)nc21 | 2.07% (inactive) | –
41 | COCCNc1ncnc2ccc(-c3cccc(NS(C)(=O)=O)c3)cc12 | – | 8.91 µM (active)
42 | CC(=O)NCCNc1ncncc1-c1ccc(N(C)C)cc1 | -5.24% (inactive) | –

Row | SMILES | activity change, negative = inhibition | Potency
43 | COc1ccc(Oc2ncc3nc(-c4ccc(OC)cc4)c(=O)n(C)c3n2)cc1 | 4.25% (inactive) | –
44 | CN1CCN(c2ncc3nc(-c4ccc(Cl)cc4)c(=O)n(-c4ccccc4)c3n2)CC1 | -2.4% (inactive) | –
45 | CN1CCN(c2ccnc(-c3ccoc3)n2)CC1 | -0.418% (inactive) | –
46 | Cc1ccccc1-c1nccc(NCc2cccs2)n1 | -8.86% (inactive) | –
47 | Cc1cccc(CNc2cc(-c3c(C)noc3C)ncn2)c1 | – | 15.8 µM (active)
48 | O=c1cnc2cnc(Oc3cccc(Cl)c3)nc2n1C[C@H]1CCCO1 | -9.73% (inactive) | –
49 | CS(=O)(=O)Nc1cccc(-c2ccc3ncnc(NC4CC4)c3c2)c1 | – | 5.01 µM (active)
50 | COc1ccc(-n2c(=O)cnc3cnc(N(C)C)nc32)cc1 | – | 12.6 µM (active)
51 | COc1cccc(Nc2ncc3nc(C)c(=O)n(C4CC4)c3n2)c1 | – | 11.2 µM (active)
52 | COc1ccc2[nH]cc(CCNc3ncnc4ccc(-c5cccnc5)cc34)c2c1 | – | 2.24 µM (active)
53 | CC(=O)NCCNc1ncnc2ccc(-c3ccoc3)cc12 | – | 1 µM (active)
54 | CNc1ncnc2ccc(-c3ccccc3CN(C)C)cc12 | – | 12.6 µM (active)
55 | c1csc(CNc2ncnc3ccc(-c4ccoc4)cc23)c1 | – | 0.355 µM (active)
56 | COCCn1c(=O)c(C)nc2cnc(Oc3ccc(OC)cc3)nc21 | -1.12% (inactive) | –
57 | c1cncc(CNc2ncncc2-c2cccnc2)c1 | -13% (inactive) | –
58 | CN(C)C(=O)c1ccc(-c2cc(Nc3ccccc3)ncn2)cc1 | – | 14.1 µM (active)
59 | COCCNc1ncnc2ccc(-c3ccoc3)cc12 | – | 1 µM (active)
60 | COc1cccc(Cn2c(=O)cnc3cncnc32)c1 | – | 28.2 µM (active)
61 | CCNc1ncc2nc(-c3cn(C)c4ccccc34)c(=O)n(C)c2n1 | -16.4% (inactive) | –
62 | COc1ccc(-c2nc3cnc(Oc4cccc(Cl)c4)nc3n(C3CC3)c2=O)cc1 | 3.1% (inactive) | –
